Sampled rows, rich in hits. Any-hit rate of the full collection: about 13%.
CHOP inh – inhibitors of CHOP induction in ER stress response. CHO-K1 CHOP-promoter luciferase, tunicamycin-induced, 15-18 h. inhibition, % at 10 µM. actives 3.8% (n = 220,000);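 active = compounds that reduced the stress-induced luciferase reporter signal by more than about 70% of percent inhibition, limit read from the data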;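 also: 0% = tunicamycin plus vehicle and 100% = wells without tunicamycin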
WT yeast gro inh – growth inhibition of WT yeast, mitochondrial fusion screen | mitochondrial fusion phenotypic screen, WT strain | inhibition, % at 10 µM | actives 2.1% (n = 190,000); in the data active = inhibition above about 58%; tested in S. cerevisiae
RAM network inh – inhibitors of the yeast RAM network; actives 1.8% (n = 190,000); inhibition, % at 50 µM; S. cerevisiae dse1pr::URA3 reporter, 5-FOA growth OD615, 2 d; analog-sensitive cbk1-as2 kinase mutant strain;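 active = inhibition above a set limit, 3 SD over mean compound inhibition, cut at about 8.4% in these data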;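 also: 0% = DMSO-only wells with no growth and 100% = 10 µM 1-NA-PP1 full growth; inhibition rescues growth on 5-FOA so higher OD means more RAM inhibition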
L major viab – Leishmania major promastigote growth inhibition; actives 9% (n = 200,000); Leishmania major promastigotes, resazurin fluorescence viability; inhibition, % at 10 µM; in the data active = inhibition above about 50%;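 also: promastigotes grown with compound for 44 hours at 28 °C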
Starred values were filed as active, the others as inactive; nt = no result shown.

SMILES | CHOP inh | WT yeast gro inh | RAM network inh | L major viab
S=C(c1ccc(Br)cc1)N1CCN(Cc2ccccc2)CC1 | 67 | nt | 1 | 34
Cc1csc(NC(=O)CSc2nnc(NC(=O)C3CC(=O)N(c4ccccc4)C3)s2)n1 (stereo unspecified) | 38 | 5 | 7 | 41
CCCC[C@@H]1C[C@H]1[C@@H](NC(=O)c1ccco1)c1ccc(Cl)cc1 | 56 | 73* | 7 | 1
Cc1nc2ccc(NC(=O)CCS(=O)(=O)c3ccccc3)cc2s1 | -11 | 4 | 2 | 2
Cc1ccc(-c2nnc(SCc3ccc(C#N)cc3)n2Cc2ccco2)cc1 | -8 | 13 | 1 | 66*
Cc1cc(N2CCN(C)CC2)nc2ccc(NC(=S)NCCN3CCc4ccccc4C3)cc12 | -8 | 11 | 0 | 100*
Cc1ccc(C(=O)Nc2cccc([N+](=O)[O-])c2)cc1S(=O)(=O)Nc1ccc(NC(=O)c2ccccc2)cc1 | -18 | -11 | 6 | 62*
Cc1ccc2nc(-c3ccc(NC(=O)CNC4CC4)cc3)sc2c1 | 28 | 59* | -1 | 16
CCn1c(=O)[nH]c(=O)c2c(N)c(C(=O)c3cc(F)ccc3F)sc21 | 17 | nt | nt | nt
CCCCOc1ccc(CSCCN)cc1Cl | 73* | nt | nt | nt
Cc1ccc(C(=O)NCCSC2CCCCC2)cc1S(=O)(=O)Nc1ccccc1 | 23 | 8 | 11* | 97*
O=C(/C=C/Nc1ccc(S(=O)(=O)Nc2ncccn2)cc1)c1ccc2ccccc2c1 | 8 | nt | nt | nt
Cc1ccc(C2=CC(C)(c3ccc(C)cc3)Nc3nc(C(F)(F)F)nn32)cc1 (stereo unspecified) | 10 | 71* | 2 | 39
COC(=O)C(NC(C)=O)(Nc1ccc(C)cn1)C(F)(F)F (stereo unspecified) | 5 | nt | nt | nt
CC(NCC(O)c1ccc([N+](=O)[O-])cc1)C12CC3CC(CC(C3)C1)C2 (stereo unspecified) | -6 | nt | nt | nt
COc1cc(NC(=O)COC(=O)/C=C/c2ccc(Cl)cc2Cl)cc(OC)c1 | 4 | -5 | 9.5* | -6
CCOC(=O)c1c(NC(=O)CN2C(=O)CN(C)C2=O)sc(C)c1C | 1 | 3 | 0 | 6
COCCn1nnnc1C(c1ccccc1OC)N1CCc2ccccc2C1 (stereo unspecified) | nt | nt | nt | 85*
COCCCNCCOc1cc(C(C)C)ccc1C | 15 | -1 | 1 | 91*
Cc1cc(C(=O)NC(C)Cc2ccccc2)cc(C)c1[N+](=O)[O-] (stereo unspecified) | -13 | -6 | 1 | 18
CC1CCc2c(nc3ncnn3c2NCCN(C)C)C1 (stereo unspecified) | -19 | -7 | 1 | -4
CC1(C)CC(=O)C(C(=O)c2ccccc2)C(=O)C1 | 14 | 3 | 0 | -6
O=C(Nc1ccc(N2CCOCC2)cc1)c1cccc(S(=O)(=O)N2CCC(Cc3ccccc3)CC2)c1 | 43 | -10 | 5 | -4
CCOC(=O)C1=C(C)NC(C)=C(C(=O)OC)C1c1cccc(Cl)c1Cl (stereo unspecified) | 68 | 64* | 1 | 13
C=C1/C(=C\C=C2/CCC[C@]3(C)[C@@H]([C@H](C)CCCC(C)(C)O)CC[C@@H]23)C[C@@H](O)C[C@@H]1O | 7 | 94* | nt | nt
SMILES | CHOP inh | WT yeast gro inh | RAM network inh | L major viab
Cc1ccc(Nc2nc(-c3ccc(S(=O)(=O)N4CCOCC4)cc3)cs2)cc1 | nt | nt | nt | 24
CC1=C(C(=O)OC(C)C)C(c2cccnc2)C2=C(CCCC2=O)N1 (stereo unspecified) | 91* | 12 | 0 | 36
Cc1ccc(NS(=O)(=O)c2cc(C(=O)Nc3cccc([N+](=O)[O-])c3)ccc2C)cc1 | 47 | 64* | 3 | 67*
Cc1cc(N/N=C/c2cccc(Br)c2)nc2ccccc12 | 53 | 67 | 0 | 61*
OCC1(Cc2cccc(F)c2)CCN(Cc2ccc3cccc(F)c3n2)CC1 | 21 | 7 | 0 | 88*
CCC[n+]1cn(/C(C(=S)Nc2cccc(Cl)c2C)=C(/[O-])c2ccc(OC)c(OC)c2)c2ccccc21 | 17 | -13 | 2 | 7
O=C(Nc1nc2c(s1)CCCC2)c1ccc(S(=O)(=O)N2CCCc3ccccc32)cc1 | 70 | 0 | 7 | 98*
Clc1ccc(OCCCNCc2ccccc2)c(Br)c1 | 35 | 36 | 0 | 91*
CCc1nnc(NC(=O)CSc2nnc(COc3ccc(C)cc3)n2-c2ccccc2)s1 | 64 | -1 | 8.7* | -6
Cc1onc(-c2ccccc2)c1C(=O)NNC(=S)NC(=O)c1ccc2c(c1)OCO2 | 14 | nt | nt | nt
Cc1ccc2[nH]c(=O)c(CN(Cc3ccccc3)Cc3nnnn3C3CCCC3)cc2c1 | 76* | 25 | 4 | 53*
CN1CC2=Cc3ccccc3OC23Oc2ccccc2C=C3C1 | nt | -5 | 1 | 12
OCCN1CCN(CC(O)COc2ccc(-c3ccccc3)cc2)CC1 (stereo unspecified) | -37 | 40 | -1 | 96*
CN(C)c1ccnc(-n2cccc2/C=N/OCc2ccccc2)c1C#N | 1 | -4 | 0 | -4
Cc1nn(C(C)(C)C)c(OC(=O)c2cccs2)c1Sc1ccccc1 | 81* | 83* | 11* | 2
CCOC(=O)N1CCN(C(=O)CSc2ccc3nnc(CCNC(=O)c4ccc(OC)cc4)n3n2)CC1 | -1 | -15 | 0 | -6
N=c1n(CC(=O)c2cccs2)c2ccccc2n1Cc1ccccc1 | 33 | nt | nt | nt
O=C1OC(N2CCN(C/C=C/c3ccccc3)CC2)c2ccccc21 (stereo unspecified) | 8 | 1 | 1 | 56*
COc1ccc2c(c1)C(=NNC(=O)c1ccccn1)c1cc(OC)ccc1-2 | 38 | -6 | 2 | 0
Cn1c(/C=C/N2CCOCC2)c(C(=O)c2ccc(Br)cc2)c(=O)n(C)c1=O | 6 | 77* | 2 | 0
COc1ccccc1NC(=S)NCCSc1ccc(Cl)cc1 | 40 | 78* | 7 | 8
O=C(NCCCN1CCOCC1)c1cccc(S(=O)(=O)N2CCc3ccccc3C2)c1 | 9 | 16 | 1 | -2
CC1CC(C)CN(C(=O)c2ccc(N3CC4CC(C3)c3cccc(=O)n3C4)c([N+](=O)[O-])c2)C1 (stereo unspecified) | -11 | -24 | -1 | 56*
O=C(NNC(=O)c1cc(-c2ccc(Cl)c(Cl)c2)nc2ccccc12)Nc1ccccc1 | 89* | -7 | 1 | 61*
O=C(Nc1ccc2oc(=O)ccc2c1)c1ccc(-c2ccc(Cl)cc2)o1 | -17 | -7 | 1 | -4
SMILES | CHOP inh | WT yeast gro inh | RAM network inh | L major viab
Cc1ccc(S(=O)(=O)NCCC(=O)NCc2ccco2)cc1 | 27 | 0 | 3 | -6
Cc1ccc(C#CC[N+](C)(C)CC#Cc2ccccc2)cc1 | -11 | 7 | 2 | 100*
O=C(CC1CCCCC1)OCn1nnc2ccccc2c1=O | 82* | 2 | -1 | -2
Cc1ccc(NC(=S)NCc2ccccn2)cc1 | 12 | 6 | 1 | 50*
Cc1cc(C)c(S(=O)(=O)N2CCOC2CNC(=O)C(=O)NCCCn2ccnc2)c(C)c1 (stereo unspecified) | 11 | nt | nt | nt
O=C(CNC(=O)c1ccccc1)N/N=C/c1ccccc1Cl | 9 | -2 | 0 | 31
CCC1=C(OC(=O)N(CC)CC)N2C(=O)OC(=NCCc3c[nH]c4ccccc34)[C@]2(Cc2ccccc2)[C@H]2C1=CC[C@H]1C(=O)N(CC)C(=O)[C@H]12 | 31 | nt | nt | nt
CCOC(=O)c1cc(-c2ccccc2)sc1NC(=O)C(C)Sc1nnc(C)s1 (stereo unspecified) | 46 | 30 | 11* | 2
COc1ccc(C(=O)OCc2csc(C)n2)c(O)c1 | -16 | 6 | 0 | -1
